Measurements reported in PubChem BioAssay AID2540 (Sanford-Burnham Center for Chemical Genomics, 2010).
Out of some 330,000 compounds screened, about 4,100 (1.2%) were called active. Cut-off read from the data, not from the text of the source: active = inhibition above about 50%; inactive = the rest. The full list was thinned out, with actives kept by preference.

target: Sentrin-specific protease 8 (Homo sapiens) (UniProt Q96LD8); experiment: SENP8 protease inhibitors, primary screen, biochemical, luminescence (AID 2540); conditions: purified SENP8, Z-RLRGG-aminoluciferin cleavage, at 10 µM, stronger effect = higher value
Sequence (Q96LD8 whole entry, looked up): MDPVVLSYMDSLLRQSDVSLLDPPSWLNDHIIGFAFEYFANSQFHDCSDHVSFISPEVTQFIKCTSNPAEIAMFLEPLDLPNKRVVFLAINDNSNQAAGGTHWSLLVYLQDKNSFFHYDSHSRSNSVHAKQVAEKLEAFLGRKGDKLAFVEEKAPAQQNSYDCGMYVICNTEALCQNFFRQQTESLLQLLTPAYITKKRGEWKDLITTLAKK

| SMILES | inhibition |
| --- | --- |
| O=C(O)c1ccc(/C=N/Nc2nc(N3CCCCC3)nc(N3CCCCC3)n2)cc1 | -10.8% (inactive) |
| Oc1ccccc1-c1cc(-c2ccc(Cl)cc2)n[nH]1 | 89.8% (active) |
| COc1cccc(C(=O)Nc2nnc(S(=O)(=O)N(C)c3ccccc3)s2)c1 | -5.38% (inactive) |
| C=CCNC(=S)N1CCN(CCN=Cc2c(C)[nH]n(-c3ccc([N+](=O)[O-])cc3)c2=O)CC1 | 61.4% (active) |
| O=C(Cn1c(=S)nc2ccccn21)N1CCc2ccccc2C1 | 0.682% (inactive) |
| O=C(COc1ccccc1Cl)Nc1ccc(C(=O)c2ccc(C(=O)O)cc2)cc1 | 2.39% (inactive) |
| O=C(/C=C/NCc1ccc(F)cc1)c1ccccc1 | -2.04% (inactive) |
| O=c1[nH]c(CCl)nc2cc(-c3ccc(Cl)cc3)sc12 | 90.6% (active) |
| COc1cc(SC)ccc1C(=O)Nc1cc(C)ccn1 | 39% (inactive) |
| CC/C(Cc1ccccc1)=N/NC(=O)CCn1nnc2ccccc21 | 2.91% (inactive) |
| O=C(CN1CCN(c2ccc(Cl)cc2)CC1)NCc1cccs1 | -8.2% (inactive) |
| Cc1cccc(C(=O)Nc2nnc(S(=O)(=O)N3CCCCCC3)s2)c1 | 18.3% (inactive) |
| CCN1CCCC1CNC(=O)Cn1cnc2ccc(S(=O)(=O)N3CCC(C)CC3)cc2c1=O (configuration not stated) | 3.55% (inactive) |
| CCC1C/C(=C/c2cccs2)C(=O)/C(=C/c2cccs2)C1 (configuration not stated) | -8.62% (inactive) |
| O=C1CC(c2ccccc2)=NN1c1ccc([N+](=O)[O-])cc1 | 81.8% (active) |
| c1ccc(-n2nc3ccccc3n2)cc1 | -19.2% (inactive) |
| COc1ccc(-n2nnnc2-c2nc3ccccc3s2)cc1 | 50.3% (active) |
| CCOC(=O)c1ccc(Nc2cc(C)nc3nc(C)nn23)cc1 | 7.18% (inactive) |
| COc1ccc(OC)c2sc(NC(=O)C3COc4ccccc4O3)nc12 (configuration not stated) | -14.6% (inactive) |
| Cc1csc(SCC(=O)Nc2sccc2C#N)n1 | 92.7% (active) |
| COc1ccc(Br)cc1C(=O)NC(=S)Nc1cc(-c2nc3ccccc3[nH]2)ccc1C | 3.06% (inactive) |

| SMILES | inhibition |
| --- | --- |
| COc1ccc(-c2ccc(OC(=O)NC3CCS(=O)(=O)C3)cc2)cc1 (configuration not stated) | -13.5% (inactive) |
| C=CCn1c(C)cc(C2=NNC(=NCC)SC2)c1C | 91.5% (active) |
| CC1(C)C2CC=C(/C=N/NC(=O)c3ccc(Cl)cc3)C1C2 (configuration not stated) | -0.62% (inactive) |
| Cc1ccc(NC(=O)CC2C(=O)N(Cc3ccccc3)C(=S)N2NC(=O)c2cccc(F)c2)c(C)c1 (configuration not stated) | -4.05% (inactive) |
| Cc1ccccc1Nc1nc(N)nc(COC(=O)CCC(=O)c2ccc(F)cc2)n1 | -5.5% (inactive) |
| Cc1ccc(N(Cc2ccccc2O)C(=O)c2ccccc2F)cc1 | 9.54% (inactive) |
| CCOC(=O)c1cc2cc3ccccc3cc2oc1=O | -4.84% (inactive) |
| S=c1[nH]nc(-c2cc(-c3ccsc3)n[nH]2)n1-c1ccccc1 | 2.29% (inactive) |
| O=C(O)C(F)(F)C(NCc1ccccc1)c1ccccc1 (configuration not stated) | -6.64% (inactive) |
| Cc1cc(C)c(NC(=S)N2CCCC2C(=O)O)c(C)c1 (configuration not stated) | -2.97% (inactive) |
| N#C/C=C1\Sc2ccccc2C(=O)N1CC(=O)N1CCN(S(=O)(=O)c2ccccc2)CC1 | -2.48% (inactive) |
| CN(CCO)c1ccc(/C=N/Nc2nncc3ccccc23)cc1 | 94.9% (active) |
| O=C1/C(=C/c2cccs2)SC(=S)N1C1CCS(=O)(=O)C1 (configuration not stated) | 10.2% (inactive) |
| COC(=O)c1cccc(N(CC(=O)NCC2CCCO2)C(=O)CCC(=O)Nc2cc(C)on2)c1 (configuration not stated) | -7.21% (inactive) |
| CC(C)CN(Cc1c(O)ccc2c(=O)c(-c3ccccc3)coc12)CC(C)C | -6.97% (inactive) |
| Cc1ccc(-n2cc3ccc([N+](=O)[O-])cc3n2)cc1 | 68.6% (active) |
| Cc1ccsc1C(=O)N/N=C/c1ccc([N+](=O)[O-])cc1 | 73.3% (active) |
| Cc1ccc(Nc2ncnc3c2cnn3C)c(C)c1 | 0.699% (inactive) |
| CCCc1ccc(OCCNC(=O)c2ccccc2Br)cc1 | 7.2% (inactive) |
| COC(=O)C1=C(C(=O)OC)C2(OC1c1ccc(Br)cc1)C(=O)c1ccccc1C2=O (configuration not stated) | -0.809% (inactive) |
| Cc1nc(N2CCCCC2)sc1C=O | 1.41% (inactive) |

| SMILES | inhibition |
| --- | --- |
| O=C(c1ccc(CSc2ccccc2)cc1)N1CCCCCC1 | 64.4% (active) |
| CCC(CO)Oc1cc(NCc2ccccc2)c2ncn(C3CCCC3)c2c1 (configuration not stated) | -0.274% (inactive) |
| CCC(=O)c1ccc(OCC(=O)OCC(=O)NC2CCCCCC2)cc1 | -0.587% (inactive) |
| O=S(=O)(NCC1CCCO1)c1cnc(Cl)c(Cl)c1 (configuration not stated) | 3.51% (inactive) |
| COc1ccccc1-n1c(-c2cc(-c3ccco3)[nH]n2)n[nH]c1=S | 3.44% (inactive) |
| CC(C)Oc1ccc(Oc2ccc(C(F)(F)F)cn2)cc1 | -8.39% (inactive) |
| COC(=O)C1=C(N)Oc2cc(C)[nH]c(=O)c2C1c1ccc(Cl)cc1 (configuration not stated) | 3.38% (inactive) |
| CC(Sc1nncn1C)C(=O)NCCC1=CCCCC1 (configuration not stated) | 5.55% (inactive) |
| Cn1cc(-c2ccccc2)cc(C#N)c1=O | 3.36% (inactive) |
| O=C(c1cnn(-c2ccc(Cl)cc2)c1)c1ccccc1O | 91.4% (active) |
| CC(C)[C@H](NC(=O)N1CCn2c1nc1ccccc12)C(=O)NC1CC1 | -8.07% (inactive) |
| O=C1c2ccccc2C(=O)N1Cc1cc(-c2ccccc2Cl)no1 | 2.3% (inactive) |
| CCN(CC)S(=O)(=O)c1ccc(-c2cn3ccc(C)cc3n2)cc1 | -1.4% (inactive) |
| CCCc1ccc(OCCNC(=O)c2ccco2)cc1 | 2.92% (inactive) |
| CC(C)N(C(=O)Cn1cc(S(=O)(=O)CC(=O)N2CCOCC2)c2ccccc21)C(C)C | -2.24% (inactive) |
| O=S(=O)(c1cccs1)N1CCc2ccccc2C1 | -2.48% (inactive) |
| COc1ccc(NC(=O)CN(C)C(=O)Cc2coc3cc(C)c(C)cc23)cc1 | -3.13% (inactive) |
| CN1CC(c2ccccc2)C2(COc3ccccc3C2=O)C12C(=O)Nc1ccccc12 (configuration not stated) | 0.36% (inactive) |
| CCCCCc1ccc(-c2ccc(C(=O)O)cc2)nc1 | 92.4% (active) |
| CC(C)Oc1ccc(C(=O)NCC(=O)Nc2ccc3c(c2)CCC3)cc1 | 6.91% (inactive) |
